Screening results from PubChem BioAssay.
TbREL1 primary: TbREL1 inhibition, primary screen | P86926 | TbREL1 RNA ligation, FRET fluorescence | inhibition, % at 9.66 µM | 89,000 compounds, 0.49% hits | AID 1117264;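 active = inhibition above the mean inhibition across all screened compounds plus 3 SD, cut at about 11% in these data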
Target sequence (P86926 whole entry, looked up): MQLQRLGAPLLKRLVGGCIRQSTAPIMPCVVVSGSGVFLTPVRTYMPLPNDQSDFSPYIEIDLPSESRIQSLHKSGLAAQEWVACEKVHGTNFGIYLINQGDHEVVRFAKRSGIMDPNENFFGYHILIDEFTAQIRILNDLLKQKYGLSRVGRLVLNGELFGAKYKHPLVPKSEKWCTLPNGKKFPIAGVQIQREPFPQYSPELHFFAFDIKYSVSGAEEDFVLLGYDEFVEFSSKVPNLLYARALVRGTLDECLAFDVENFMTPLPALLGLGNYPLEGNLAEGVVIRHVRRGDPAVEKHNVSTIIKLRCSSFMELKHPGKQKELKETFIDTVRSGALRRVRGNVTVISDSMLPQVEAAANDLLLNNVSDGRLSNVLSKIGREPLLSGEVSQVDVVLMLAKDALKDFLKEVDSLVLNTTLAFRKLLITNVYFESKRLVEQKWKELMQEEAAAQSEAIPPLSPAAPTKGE
TbREL1 confirm: TbREL1 inhibition, confirmation | TbREL1 RNA ligation, FRET fluorescence | shares compounds with TbREL1 primary | 390 compounds, 37% hits | inhibition, % at 9.66 µM | AID 1117282;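 active = mean inhibition across replicates above a set limit taken from the earlier primary screen, cut at about 11% in these data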
Each line names hits and unclear results; the compound was inactive in the other large screens (follow-up assays come after a bar, where shown). Shown is part of a subset that was picked to be rich in hits.

CCCC1CCC2(CC1)CCC2OC(=S)Nc1ccccc1 (stereo not given)	none
O=C(Nc1ccc(F)cc1Cl)C1CCCN1S(=O)(=O)c1cccc2cccnc12 (stereo not given)	none
CN(C)CCCN(C(=O)c1ccc(S(=O)(=O)N2CCCCC2)cc1)c1nc2cc3c(cc2s1)OCO3	none
CCn1cc(C(=O)Nc2ccc(Oc3cccnc3)cc2)c2ccccc21	none
COCCN(C(=O)COC(=O)C1=COCCO1)c1c(N)n(Cc2ccccc2)c(=O)[nH]c1=O	none
O=C(CSc1nnc(-c2ccccn2)n1-c1ccccc1)Nc1ccc2c(c1)OCCO2	none
C[C@@H]1[C@H](c2ccccc2)OC(O)([C@H](Cc2ccccc2)NC(=O)OC(C)(C)C)CN1C (stereo not given in full)	none
COC(=O)c1ccccc1-c1c2ccc(=N)cc-2oc2cc(N)ccc12	none
O=C(O[C@H]1CC[C@@]23CCCN2C(=O)CCC[C@H]3C1)N1CCCC1	none
Cc1nc(N)nc(N)c1/C=C/C(C)(C)c1ccc(Cl)cc1	TbREL1 primary 15 | TbREL1 confirm inactive
Cc1ccccc1NC(=S)N(CCN(C)C)C(C)c1cccnc1 (stereo not given)	none
O=C1CC(N2CCOCC2)=NC(=O)N1c1ccc(Br)cc1	none
COC(=O)[C@]12C[C@H](CC(=O)NCCC(C)C)C(=O)N(Cc3ccc(Cl)cc3Cl)C1=C[C@H](C1CCCC1)O[C@@H]2C	none
COCCCNC(=O)c1ccc2c(c1)NC(=O)C(C)(C)O2	none
Nc1ccc2c(c1)C(=O)C(=O)c1ccccc1-2	TbREL1 primary 61 | TbREL1 confirm 87
CCN1CCN(CC(=O)Nc2cc(C(F)(F)F)ccc2OCCOC)CC1	TbREL1 primary 15 | TbREL1 confirm inactive
COc1cccc(/C=C/C(=O)OCC(=O)c2ccc3c(c2)NC(=O)CO3)c1OC	none
CCCOc1ccc(-c2cc(C(C)=O)c3n(c2=O)CCC3)cc1	none
Nc1c(C(=O)N/N=C/c2cccnc2)oc2nc(-c3ccco3)cc(-c3ccco3)c12	TbREL1 primary 16 | TbREL1 confirm inactive
O=C(CSc1nnc(-c2cccnc2)n1-c1ccccc1)Nc1ccc(OCc2ccccc2)cc1	none
O=C(Nc1nc2ccccc2s1)c1ccc(F)cc1	TbREL1 primary 15 | TbREL1 confirm inactive
COc1ccc2c(c1)[C@@]1(NCCc3c1[nH]c1ccc(OC)cc31)C(=O)N2	none
O=C1COc2ccc(C(=O)COC(=O)/C=C/c3ccc(Br)o3)cc2N1	TbREL1 primary 18 | TbREL1 confirm inactive
Nc1ccc2c(c1)OCCOCCOCCOCCOCCO2	TbREL1 primary 14 | TbREL1 confirm inactive
COc1ccc(C[C@H]2CN3C(=NC[C@@H]3Cc3ccccc3)N2CCNC(=O)CCC2CCCCC2)cc1	TbREL1 primary 21 | TbREL1 confirm 18
Nc1ccc(Oc2ccc3c(c2)OCO3)cc1	none
CC(C)Oc1cccc(-c2n[nH]c(=S)n2N=Cc2cccc([N+](=O)[O-])c2)c1	none
CCOC(=O)N[C@H](C(=O)N1CCC[C@H]1C(=O)NCCc1ccccc1Cl)C1CCCCC1	none
CCOc1ccc(-n2c(SCC(=O)Nc3ccccc3-c3ccccc3)nnc2-c2ccncc2)cc1	none
O=C(NCCO)[C@H](Cc1ccccc1)NC1(C(=O)NCCc2c[nH]c3ccccc23)CCCCC1	none
COC(=O)[C@]12C[C@H](CC(=O)N3CCN(C(=O)C4CC4)CC3)C(=O)N(CCc3ccc(OC)c(OC)c3)C1=C[C@H](C(C)C)O[C@@H]2C1CC1	none
NC(=O)c1ccc2nc(NC(=O)c3ccc(N)cc3)sc2c1	none
CN(C)CCCN(C(=O)c1ccc(C(=O)c2ccccc2)cc1)c1nc2ccc(F)cc2s1	TbREL1 primary 14 | TbREL1 confirm inactive
CCC(C(=O)O)N1C(=O)/C(=C/c2cccn2C)SC1=S (stereo not given)	none
O=C(Cc1ccccc1)NCC(=O)Nc1cccc(Br)c1	none
C[C@H]1[C@@H](OC(=O)Nc2ccc(C#N)cc2)CC[C@@]23CCCN2C(=O)CCC[C@@H]13	none
Cc1ccccc1NC(=S)N(CCN(C)C)C(C)c1ccccn1 (stereo not given)	TbREL1 primary 14 | TbREL1 confirm inactive
COc1ccc2c(CCN3C(=O)c4ccccc4C3=O)c(-c3c(CCN4C(=O)c5ccccc5C4=O)c4ccccc4n3C(=O)OC(C)(C)C)[nH]c2c1	none
O=c1c2c3c(sc2nc2n1CCCCC2)CCC3	none
Cc1c(Cl)cccc1NC(=S)N(CCN(C)C)C(C)c1ccccn1 (stereo not given)	none
C[C@H]1[C@H](NC(=O)c2ccc(C(F)(F)F)cc2)CC[C@@]23CCCN2C(=O)CCC[C@@H]13	none
Cc1ccc(NC(=O)OC2CC3CC2[C@H]2CCCCN2C3)cc1 (stereo not given in full)	none
Cc1ccc(N2C(=O)c3ccc(N)cc3C2=O)cc1C	none
COc1ccc(C2CC3CN(C4CCCCC4)C(=O)C3N2C)cc1 (stereo not given)	none
COc1ccc(C(=O)O)cc1S(=O)(=O)N(C)CCc1ccccn1	none
Cc1cc(Cl)c(OCCCNCc2ccccc2)c(Br)c1	TbREL1 primary 12 | TbREL1 confirm 11
C#CCOCCOCCOCCNc1nc(N2CCN(C(=O)Cn3cc(CCCN=C(N)N)nn3)CC2)nc(N2CCN(C(=O)[C@H]([C@@H](C)O)n3cc(CCCCN)nn3)CC2)n1	none
Clc1ccc([C@H]2OC[C@@]3(CNCc4ccccc4)CS[C@H](c4ccc(Cl)cc4)N23)cc1	none
CCC[C@H]1[C@@H](OC(=O)NC2CCC2)CC[C@@]23CCCN2C(=O)CCC[C@@H]13	none
O=C1CC(=O)N(Cc2cccs2)C(=O)N1	none
Cc1ccc(-c2cc(C(=O)NN=Cc3ccc(N(C)C)cc3)[nH]n2)cc1C	none
Cc1nn(-c2ccccc2)c2sc(C(=O)NCCc3ccccc3)cc12	none
CC(C)[C@H](NC(=O)c1ccco1)C(=O)N1CCC[C@H]1C(=O)NCc1ccccc1	none
S=C(NCc1ccco1)NCc1ccco1	TbREL1 primary 17 | TbREL1 confirm inactive
CCC[C@H]1[C@@H](O)CC[C@@]23CCCN2C(=O)CCC[C@@H]13	none
O=C1NC(=S)S/C1=C\c1ccc(SCc2ccccc2)o1	TbREL1 primary 43 | TbREL1 confirm inactive
COCCOc1ccc(C(F)(F)F)cc1NC(=O)CN1C(=O)NC(C)(c2ccc3c(c2)OCO3)C1=O (stereo not given)	none
S=c1[nH]nc(-c2n[nH]c3c2CCC3)n1N=Cc1c[nH]c2ccccc12	none
CN1CCN(C2CCN(Cc3ccc(O)c4ncccc34)CC2)CC1	TbREL1 primary 17 | TbREL1 confirm inactive
Cc1cc(Cl)c(OCCN2C(=O)NC(C)(C)C2=O)c(Br)c1	none
C#CCOCCOCCOCCNc1nc(N2CCN(C(=O)[C@H]([C@@H](C)CC)n3cc(CCCCN)nn3)CC2)nc(N2CCN(C(=O)[C@H]([C@@H](C)CC)n3cc(CCCN=C(N)N)nn3)CC2)n1	none
Cc1ccc(NC(=O)Cn2nnc(-c3ccccc3F)n2)c(C)c1	none
COc1cccc(C2NC(=S)N(Cc3ccc(Br)cc3)C(C)=C2C(C)=O)c1 (stereo not given)	none
O=C1NC(=NCc2ccccc2)S/C1=C\c1ccccc1	none
COc1cc2ccc(=O)oc2c(O[C@@H]2O[C@H](CO)[C@@H](O)[C@H](O)[C@H]2O)c1O	none
c1ccc(-c2cccc(CNc3nc(-c4ccccn4)nnc3-c3ccccc3)c2)cc1	none
COc1ccc(CNCCC(c2ccccc2)c2ccc(OC(C)C)cc2)cc1OC (stereo not given)	none
Oc1c(Cl)cc(CN2CCOCC2)c2cccnc12	none
CC(C)CC(=O)N1CCC(C(=O)NCC2COc3ccccc3O2)CC1 (stereo not given)	none
COc1ccccc1C=C1SC(=S)NC1=O	none
O=C(COC(=O)c1ccc(OC(F)F)cc1)NCC1CCCO1 (stereo not given)	none
CCOc1ccc(NC(=O)CSc2nncc(=O)n2N)cc1	TbREL1 primary 11 | TbREL1 confirm inactive
COC[C@H]1CCCN1c1cccc2c1S(=O)(=O)N(C1CC1)CCCO2	none
O=C1C(C=NCc2cccnc2)=C(O)c2ccccc21	none
Cc1cc(C)c(OCCCNCc2ccccc2)c(Br)c1	TbREL1 primary 15 | TbREL1 confirm 15
